MARV entry inh: inhibitors of Marburg virus binding or cell entry; Marburg virus pseudotyped entry inhibition, cell reporter; Potency, µM (titrated, usually from 37.8 µM), without a hit: at the top dose activity change, negative = inhibition, actives largely listed as inhibitors; 1.8% of 300,000 active; calls by dose curve; tested in HEK293 cells; note: potency is the fitted concentration of half-maximal effect; % is set by controls: 0 for no effect and ±100 for the full control effect
HCV inh: HCV inhibition | Huh7.5.1 HCVcc-Cre infection, luciferase reporter, 44 h | Potency, µM (doses to about 41.8 µM), for inactives: top-dose activity change, negative = inhibition, usual class: inhibitors | 3.4% of 340,000 active | AID 651820; active = well fitted inhibition curve with a large enough effect; inconclusive = small, poorly fitted or top-dose-only effect, or another doubt; inactive = no such curve, though single readings can be large or run the other way; note: potency is the fitted concentration of half-maximal effect; % is set by controls: 0 for no effect and ±100 for the full control effect
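A cell-based infection assay in which seeded cells (1,000 per well) receive test compound after 4 h, are inoculated with HCVcc-Cre at approximately 0.5 moi, and are incubated 44 h before luminescence detection.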
Shiga inhibitor: Shiga toxin inhibition; Vero cells, Shiga toxin protein synthesis inhibition reporter; inhibition, % at 38.7 µM; 9.2% of 290,000 active; in the data active = inhibition mostly above about 28%, no sharp cut-off; inactive = mostly below about 43%; note: 0% is about no effect
CHX counter: affects cycloheximide protein synthesis inhibition readout, counter-screen. AID 2314. 12% of 300,000 active. max response, %. cell reporter, cycloheximide protein synthesis inhibition counterscreen; in the data active = max response mostly above about 13%, no sharp cut-off; inactive = mostly below about 14%; note: read at 38.3 µM for the half of the compounds with a filed dose; 0% is about no effect
FMDV inh: blocks foot and mouth disease virus; 1.2% of 410,000 active; FMDV antiviral cell-based qHTS; Potency, µM (highest dose often 57.9 µM), for the others: at the top dose activity change, negative = inhibition, hits mostly inhibitors; calls by dose curve; tested in HEK293T cells; note: read-out not given here; potency is the fitted concentration of half-maximal effect; % is set by controls: 0 for no effect and ±100 for the full control effect; nearly all actives have a fitted effect of over 45% in size
LASV entry inh: inhibitors of Lassa virus binding or cell entry; 1.2% of 300,000 active; Lassa virus pseudotype entry inhibition, cell reporter; Potency, µM (titrated, usually from 37.9 µM), inactives show at the highest dose activity change, negative = inhibition, hits mostly inhibitors; calls by dose curve; tested in HEK293 cells; note: potency is the fitted concentration of half-maximal effect; % is set by controls: 0 for no effect and ±100 for the full control effect; nearly all actives have a fitted effect of over 50% in size
Active calls of the source: *; ? = inconclusive; nt = no result given; + = active, no number; [ ] = another dose, or the depositor's remark. The list is not random: actives were taken first. Their share in the collection is about 13%.

SMILES	MARV entry inh	HCV inh	Shiga inhibitor	CHX counter	FMDV inh	LASV entry inh
COc1cccc(C2/C(=C(/O)c3cnn(-c4ccccc4)c3C)C(=O)C(=O)N2CCN(C)C)c1OC (configuration not stated)	1.1µM*	-4%	-14	-2	0%	-7%
O=C(c1cccs1)N1CCC(c2nc3c(nnn3Cc3ccccc3)c(=O)[nH]2)CC1	-2%	-4%	-21	-6	15%	?
NC(=O)COc1ccc2cc(-c3ccc(F)cc3)c(=O)oc2c1	-6%[46.1 µM]	28%	35*	21*	18%	19%[46.1 µM]
COc1ccc(CCNC(=O)Cn2cccc2C(=O)c2ccccc2C)cc1OC	0%	?	-12	1	-9%	11%
O=C(N/N=C/c1cccnc1)c1[nH]ncc1Br	?	25%	50*	37*	50%	nt
O=C(Nc1ccc(Cl)c(Cl)c1)OCc1cnc(Cl)s1	-7%	11µM*	15	20*	4%	17%
COc1ccc(CNCC(O)(c2ccc(F)cc2)c2ccc(F)cc2)cc1OC	nt	?	11	11	?	nt
CC(=O)c1c(C)[nH]c(C(=O)OCc2ccccc2)c1C	?	?	120*	38*	4%	?
CSc1nc(=O)n(CCC#N)nc1SC	nt	nt	nt	nt	-12%	nt
O=C(NCC1CCCO1)c1cc2c(s1)CCC2 (configuration not stated)	nt	11%	89*	52*	47%	nt
Cc1ccc(CNS(=O)(=O)c2ccc3c(c2)CCN3C(=O)C2CCC2)cc1	nt	7%	-2	-1	-5%	nt
Cc1ccccc1NC(=O)Cc1cccs1	nt	1%	7	8	-9%	nt
Oc1ccccc1C1CC(c2cccs2)=NC(c2ccc(Cl)cc2)N1 (configuration not stated)	nt	?	50*	37*	-15%	nt
CCc1cc2c(=O)c(-c3cscn3)coc2cc1OC	-3%	nt	101*	17	nt	nt
CCN(CC)S(=O)(=O)c1cccc(C(=O)N[C@H](C(=O)OCC(=O)Nc2ccccc2)C(C)C)c1	-4%	-14%	16	15*	43%	-2%
CC(C)C(C(=O)Nc1cccnc1)N1C(=O)c2ccccc2C1=O (configuration not stated)	-10%	15%	-15	1	16%	-1%
CCOc1nc(NC(=O)NS(=O)(=O)Oc2cccc(Cl)c2)nc(-c2ccccc2)n1	?	-4%	-17	17*	0%	28%
CCn1ccc2cc(S(=O)(=O)N3CCCN(C(=O)Nc4cc(Cl)ccc4C)CC3)ccc21	nt	nt	nt	nt	-11%	-24%[46.1 µM]
CC1(C)N=C(N)N=C(N)N1c1ccc(CCCCc2ccccc2)cc1	nt	nt	nt	nt	3.5µM*	nt
COc1ccc(NC(=O)CSc2nnnn2C2CCCC2)cc1	7%	-5%	13	19	24%	8%
COc1ccccc1NS(=O)(=O)c1cc(-c2cnc(C3CC3)o2)ccc1C	nt	?	9	2	0%	nt
O=C(Nc1ccc(S(=O)(=O)N2CCCCC2)cc1)c1ccccc1F	?	?	-5	-1	-17%	?
O=c1cc(-c2ccccc2)[nH]n1-c1nc2ccccc2[nH]1	?	?	21	5	-20%	?
COc1ccc(CNC(=O)C2CCN(S(=O)(=O)c3ccc(C)cc3)CC2)cc1	?	nt	nt	nt	-12%	0%[46.1 µM]
CNC(=O)COC(=O)c1ccccc1NC(=O)c1ccco1	nt	-10%	19	1	-14%	nt
SMILES	MARV entry inh	HCV inh	Shiga inhibitor	CHX counter	FMDV inh	LASV entry inh
O=C(c1ccccc1Cl)N1N=C(c2ccc(Br)cc2)CC1c1nc2ccccc2[nH]1 (configuration not stated)	?	11µM*	28	17*	-2%	?
CCCCOc1ccc(CCN)cc1Cl	?	?	20	34*	31%	6%
O=C(Nc1cccc(-c2nc3ccccc3s2)c1)c1ccc2c(c1)OCO2	12%	-8%	-2	15	nt	5%
COc1ccc(Nc2nc(N)nc(SCc3nnc(C)s3)n2)cc1	7%	-9%	40	25*	54%	?
COc1ccc2c(C)c(CC(=O)NCc3ccccc3Cl)c(=O)oc2c1OC	?	nt	nt	nt	3%	-2%[46.1 µM]
COC(=O)c1cc(NC(=O)CC2SC(=Nc3ccccc3)N(CCc3c[nH]c4ccccc34)C2=O)cc(C(=O)OC)c1 (configuration not stated)	?	4.5µM*	-13	-3	-16%	?
Cc1ccccc1Nc1nc(-c2sc(NC(=O)c3ccccc3)nc2C)cs1	5%	nt	50*	12	nt	nt
C[C@H]1CN([C@@H](C)CO)C(=O)CCCn2nncc2CO[C@H]1CN(C)S(=O)(=O)c1ccc(-n2cccn2)cc1	nt	nt	nt	nt	3%	nt
CCCn1c(N2CCN(Cc3ccc(Cl)cc3)CC2)nc2ccccc21	nt	13µM*	20	6	-28%	nt
CN(C)c1cc(-c2ccc(C#N)cc2)oc(=O)c1Cl	nt	5%	-6	-1	-8%	nt
CCOc1ccc(/C=N/NC(=O)c2ccc(Cn3cc(Br)cn3)o2)cc1	?	0%	+	28*	69%	16%
COc1ccc(-c2c(C)nn3c(C(F)(F)F)cc(C)nc23)cc1OC	nt	nt	nt	nt	-32%	-21%[46.1 µM]
Cc1cccc(C(=O)O/N=C(\N)c2ccc(Cl)cc2)c1	nt	-2%	71*	56*	62%	nt
COC(=O)/C=c1/sc2nc3ccccc3n2c1=O	18%	8%	-12	6	2%	?
Cc1ccc(Nc2nc3ccccc3c(=O)s2)cc1C	1%	9%	-1	-3	31%	6%
Cc1nc(Nc2ccc(Cl)cc2)c2oc3ccccc3c2n1	-4%[46.1 µM]	-18%	-2	7	-21%	5%
O=C(COc1cccnc1[N+](=O)[O-])NCc1ccc(F)cc1	nt	11%	-7	-5	0%	nt
CCN1CCN(CC(=O)Nc2ccc(S(=O)(=O)N3C(C)CCCC3C)cc2)CC1 (configuration not stated)	2%[46.1 µM]	16%	-14	-5	5%	9%
COc1cccc(CN(C(=O)c2cc3ccccc3oc2=O)C2CCS(=O)(=O)C2)c1 (configuration not stated)	?	11%	79*	42*	24%	1%[46.1 µM]
COc1ccc(-c2cc(C(F)F)n3ncc(C(=O)Nc4cc(C)on4)c3n2)cc1	?	0%	15	28*	-29%	8%
O=C(CN1CCOCC1)Nc1nc2ccc([N+](=O)[O-])cc2s1	14%	22%	11	11	21%	?
CCOc1ccc(NC(=O)CNC(=O)Cc2ccccc2)cc1	0%	6%	2	-3	32%	?
CCCn1c(=N)n(CC(O)COc2cccc(C)c2)c2ccccc21 (configuration not stated)	8.2µM*	?	-11	-3	?	-20%
COc1ccc(Cc2noc(-c3ccc([N+](=O)[O-])cc3)n2)cc1OC	nt	?	-14	-3	-23%	nt

Bioassay records deposited in PubChem by National Center for Advancing Translational Sciences (NCATS).
